Records with an inconclusive call do not appear. Values without a mark were called inactive. The call rests on the fitted dose curve; in most records, active means well fitted inhibition curve with a large enough effect; inconclusive means small, poorly fitted or top-dose-only effect; inactive means no such curve, though single readings can be large or run the other way.
Assay: qHTS assay for measurement of the activity of small molecule inhibitors on Zika virus induced Caspase-3 activity in human iPSC derived neural progenitor cells (hNPCs) (AID 1224857); further: % of control where 0% means no effect; nearly all actives have a fitted effect of over 65% in size
Conditions: hNPCs ZIKV-induced caspase-3/7, Caspase-Glo luminescence, 6 h; series mostly up to 45.7 µM; activity change, negative = inhibition: at the top concentration
Procedure, shortened: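 Human iPSC-derived neural progenitor cells pretreated 1 hr with compounds, then infected with Zika virus (2 FFU/cell) for 6 hours at 37 C. Caspase-3/7 measured by Caspase-Glo luminescence; % inhibition calculated from induction scaled to uninfected (0%) and infected (100%) wells.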

SMILES	activity change, negative = inhibition
NC(=O)C1=CN(C2OC(COP(=O)(O)OP(=O)(O)OC[C@H]3O[C@@H](n4cnc5c(N)ncnc54)[C@H](OP(=O)(O)O)C3O)C(O)C2O)C=CC1 (some centres not stated)	-2.35%
CCCCCCCCCCCCCCCCCCN(CCCCCCCCCCCCCCCCCC)CCCN(CCO)CCO	1.03%
CN(CCCOc1ccc(Cc2ccccc2)cc1)CCC(=O)O	18%
Nc1ccn([C@@H]2O[C@H](CO)[C@@H](O)[C@@H]2O)c(=O)n1	31.8%
NCC1OC(OC2C(O)[C@@H](OC3C(O)C(N)CC(N)C3OC3OC(CO)C(O)C(O)C3N)O[C@@H]2CO)C(N)C(O)C1O (some centres not stated)	-3.91%
Nc1nc(OCC2CCCCC2)c2[nH]cnc2n1	-0.371%
COc1ccc(C(=O)/C(Cc2cc(OC)c(OC)c(OC)c2)=C(\C(=O)O)c2ccc3c(c2)OCO3)cc1	14.3%
O=[N+]([O-])c1ccc(CNc2nc(NCc3cccc(C(F)(F)F)c3)nc3nc[nH]c23)cc1	-11.1%
CCN(CC)CCCCNc1ncc2cc(-c3c(Cl)cccc3Cl)c(NC(=O)NC(C)(C)C)nc2n1	2.1%
COC(=O)C1=C(C)NC(C)=C(C(=O)OC)C1c1cccc(NC(=O)NCCCN2CCC(c3cccc(OC)c3)CC2)c1	-6.34%
O=C1NC(=O)c2c1c(-c1ccccc1)cc1[nH]c3ccc(O)cc3c21	82.8%
OCC1O[C@H]([S-])C(O)[C@@H](O)[C@@H]1O.[Au+] (some centres not stated)	4.18%
CO[C@H]1O[C@@H]2O[C@]3(C)CC[C@@H]4[C@@H](C)CC[C@H]([C@H]1C)[C@]24OO3	-10%
CC(C)(C)NCC(O)COc1nsnc1N1CCOCC1 (configuration not stated)	-16.7%
Cn1c(=O)c(-c2c(Cl)cccc2Cl)cc2cnc(Nc3ccc(N4CCOCC4)cc3)nc21	-0.197%
O=C(NOCC1CC1)c1cc(Br)c(F)c(F)c1Nc1ccc(I)cc1Cl	32.6%
O=C(Nc1ccc2c(c1)CCN(Cc1ncn[nH]1)C2)c1ccccc1-c1ccc(C(F)(F)F)cc1	19.5%
CC(C)c1cccc(C(C)C)c1N1C(=O)c2ccc(O)cc2C1=O	14.4%
N=c1ccn2c(n1)O[C@H]1C(O)[C@@H](CO)O[C@H]12 (some centres not stated)	24.2%

SMILES	activity change, negative = inhibition
CC(C)(C)c1nnc(NS(=O)(=O)c2ccc(N)cc2)s1	2.36%
Nc1nc(Cl)nc2c1ncn2[C@@H]1O[C@H](CO)C(O)[C@H]1O (some centres not stated)	22.2%
COc1ccc(/C=C2\COc3ccc(C)cc3C2=O)cc1O	22.2%
CNC(=O)[C@H]1O[C@@H](n2cnc3c(NCc4ccc(N)cc4)ncnc32)[C@H](O)C1O (some centres not stated)	-7.82%
Cc1c(N)c(=O)n(-c2ccccc2)n1C	-9.65%
CNc1ncnc2c1ncn2[C@@H]1O[C@H](CO)C(O)[C@H]1O (some centres not stated)	-6.29%
CC(C)(NS(=O)(=O)c1ccc(Oc2ccc(F)cc2)cc1)C(=O)NO	-1.84%
CCCC(CCC)C(=O)OC1CC2CCC(C1)[N+]2(C)C (configuration not stated)	-13.8%
COCCOc1cc2ncnc(Cl)c2cc1OCCOC	-5%
CC[C@@H](C)[C@H]1O[C@]2(CC[C@@H]1C)C[C@@H]1C[C@@H](C/C=C(\C)[C@@H](O[C@H]3C[C@H](OC)[C@@H](O[C@H]4C[C@H](OC)[C@@H](O)[C@H](C)O4)[C@H](C)O3)[C@@H](C)/C=C/C=C3\CO[C@@H]4[C@H](O)C(C)=C[C@@H](C(=O)O1)[C@]34O)O2	335%
Nc1nc(SCc2ccc([N+](=O)[O-])cc2)c2ncn([C@@H]3O[C@H](CO)C(O)[C@H]3O)c2n1 (some centres not stated)	34.2%
C[N+](C)(C)CCOP(=O)(O)OP(=O)([O-])OC[C@H]1O[C@@H](n2ccc(N)nc2=O)[C@H](O)C1O (some centres not stated)	3.88%
O=C1CN(/N=C/c2ccc(-c3ccc([N+](=O)[O-])cc3)o2)C(=O)N1	-12.2%
O=C(Nc1ccncc1)c1cc([N+](=O)[O-])ccc1Cl	8.36%
C=C[C@H]1CN2CC[C@@H]1C[C@H]2[C@H](O)c1ccnc2ccc(OC)cc12	-3.99%
O=C(CCSCc1ccco1)NNC(=O)N1Cc2ccccc2Oc2ccc(Cl)cc21	-24.9%
COc1cc(OC)cc(-c2cc3cnc(N)nc3nc2NC(=O)NC(C)(C)C)c1	9.4%
O=C(CCc1ccncc1)NNC(=O)N1Cc2ccccc2Oc2ccc(Cl)cc21	12.9%

Source: PubChem BioAssay (NCATS)
